Data as given in PubChem BioAssay AID1159580 (chemical genetic matrix, 2015).
The campaign covered roughly 5,500 compounds. About 2,000 (36%) were called active. Not shown: some 18% with an inconclusive outcome. Rule as the data show it: active = normalized growth mostly below about 0.91 (no sharp cut-off); inconclusive = no clear call, values can overlap the other calls; inactive = mostly above about 0.92. The list shows a part of the results.

Experiment: chemical genetic growth profiling, strain panel (AID 1159580);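 also: tested at 20 µM; growth read once vehicle control cultures reached saturation at 30 °C; 1 = growth at the plate median or of vehicle wells; lower values mean less growth of the strain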
Conditions: growth OD

Measured: normalized growth

CC1(C)O[C@@H]2CC3C4C[C@H](F)C5=CC(=O)CC[C@]5(C)C4[C@@H](O)C[C@]3(C)[C@]2(C(=O)CO)O1 (some centres not stated)
inactive: S. cerevisiae deletion strains, locus YJR075W, strain HOC1, hits give low values 1.01 | S. cerevisiae deletion strains, locus YKL009W, strain mrt4, hits give low values 0.999 | S. cerevisiae deletion strains, locus YKL068W, hits give low values 1.02 | S. cerevisiae deletion strains, locus YKL085W, strain MDH1 (second series), hits give low values 1 | S. cerevisiae deletion strains, locus YKL085W, strain MDH1, hits give low values 1 | S. cerevisiae deletion strains, locus YKL160W, strain elf1, hits give low values 0.988 | S. cerevisiae deletion strains, locus YKL190W, strain CNB1, hits give low values 1.02 | S. cerevisiae deletion strains, locus YKR001C, strain vps1, hits give low values 1.01 | S. cerevisiae deletion strains, locus YKR026C, strain gcn3, hits give low values 1 | S. cerevisiae deletion strains, locus YKR091W, strain srl3, hits give low values 0.997 | S. cerevisiae deletion strains, locus YLL001W, strain dnm1, hits give low values 0.977 | S. cerevisiae deletion strains, locus YLL026W, hits give low values 1.01 | S. cerevisiae deletion strains, locus YLL041C, strain sdh2, hits give low values 1.01 | S. cerevisiae deletion strains, locus YLR027C, strain aat2, hits give low values 1.02 | S. cerevisiae deletion strains, locus YLR039C, strain RIC1, hits give low values 1.03 | S. cerevisiae deletion strains, locus YLR058C, strain SHM2, hits give low values 1.02 | S. cerevisiae deletion strains, locus YLR102C, strain apc9, hits give low values 1.01 | S. cerevisiae deletion strains, locus YLR113W, strain HOG1, hits give low values 1.02 | S. cerevisiae deletion strains, locus YLR221C, strain rsa3, hits give low values 0.999 | S. cerevisiae deletion strains, locus YLR258W, strain gsy2, hits give low values 1.02 | S. cerevisiae deletion strains, locus YLR262C, strain YPT6 (second series), hits give low values 0.988 | S. cerevisiae deletion strains, locus YLR262C, strain YPT6, hits give low values 1.04 | S. cerevisiae deletion strains, locus YLR268W, strain sec22, hits give low values 1.01 | S. cerevisiae deletion strains, locus YLR320W, strain mms22, hits give low values 0.985 | S. cerevisiae deletion strains, locus YLR330W, strain CHS5, hits give low values 1.01 | S. cerevisiae deletion strains, locus YLR342W, strain FKS1 (second series), hits give low values 0.997 | S. cerevisiae deletion strains, locus YLR342W, strain FKS1, hits give low values 1.01 | S. cerevisiae deletion strains, locus YLR357W, strain rsc2, hits give low values 0.968 | S. cerevisiae deletion strains, locus YLR370C, strain arc18, hits give low values 1 | S. cerevisiae deletion strains, locus YLR371W, strain rom2, hits give low values 1 | S. cerevisiae deletion strains, locus YLR384C, strain iki3, hits give low values 0.986 | S. cerevisiae deletion strains, locus YLR418C, strain cdc73, hits give low values 1.01 | S. cerevisiae deletion strains, locus YML016C, strain PPZ1, hits give low values 1.01 | S. cerevisiae deletion strains, locus YML032C, strain rad52, hits give low values 0.996 | S. cerevisiae deletion strains, locus YML120C, strain ndi1, hits give low values 1.01 | S. cerevisiae deletion strains, locus YML124C, strain tub3, hits give low values 1.01 | S. cerevisiae deletion strains, locus YMR058W, strain fet3, hits give low values 1.02 | S. cerevisiae deletion strains, locus YMR078C, strain ctf18, hits give low values 1.01 | S. cerevisiae deletion strains, locus YMR125W, strain sto1, hits give low values 1.02 | S. cerevisiae deletion strains, locus YMR129W, hits give low values 1.02 | S. cerevisiae deletion strains, locus YMR205C, strain PFK2, hits give low values 1.01 | S. cerevisiae deletion strains, locus YMR223W, strain ubp8, hits give low values 0.993 | S. cerevisiae deletion strains, locus YMR231W, strain pep5, hits give low values 1 | S. cerevisiae deletion strains, locus YMR263W, strain SAP30, hits give low values 1.02 | S. cerevisiae deletion strains, locus YMR307W, strain GAS1, hits give low values 1.01 | S. cerevisiae deletion strains, locus YNL067W, strain RPL9B, hits give low values 1.01 | S. cerevisiae deletion strains, locus YNL071W, strain lat1, hits give low values 1.01 | S. cerevisiae deletion strains, locus YNL128W, strain TEP1, hits give low values 1.02 | S. cerevisiae deletion strains, locus YNL153C, strain GIM3, hits give low values 1.01 | S. cerevisiae deletion strains, locus YNL183C, strain NPR1, hits give low values 0.931 | S. cerevisiae deletion strains, locus YNL209W, strain ssb2, hits give low values 0.999 | S. cerevisiae deletion strains, locus YNL233W, strain BNI4, hits give low values 1.01 | S. cerevisiae deletion strains, locus YNL248C, strain rpa49, hits give low values 0.987 | S. cerevisiae deletion strains, locus YNL250W, strain rad50, hits give low values 1 | S. cerevisiae deletion strains, locus YNL271C, strain bni1, hits give low values 1.01 | S. cerevisiae deletion strains, locus YNL298W, strain CLA4, hits give low values 1 | S. cerevisiae deletion strains, locus YNL307C, strain MCK1, hits give low values 1.01 | S. cerevisiae deletion strains, locus YNL322C, strain KRE1 (second series), hits give low values 0.993 | S. cerevisiae deletion strains, locus YNL322C, strain KRE1, hits give low values 1.02 | S. cerevisiae deletion strains, locus YNR049C, strain mso1, hits give low values 1 | S. cerevisiae deletion strains, locus YNR052C, strain pop2, hits give low values 0.999 | S. cerevisiae deletion strains, locus YOL006C, strain TOP1, hits give low values 1.04 | S. cerevisiae deletion strains, locus YOL012C, strain htz1 0.952 | S. cerevisiae deletion strains, locus YOL147C, strain pex11, hits give low values 1.01 | S. cerevisiae deletion strains, locus YOR001W, strain rrp6, hits give low values 1 | S. cerevisiae deletion strains, locus YOR061W, strain CKA2, hits give low values 1.01 | S. cerevisiae deletion strains, locus YOR069W, strain VPS5, hits give low values 1.01 | S. cerevisiae deletion strains, locus YOR070C, strain gyp1, hits give low values 1.01 | S. cerevisiae deletion strains, locus YOR080W, strain dia2, hits give low values 1.02 | S. cerevisiae deletion strains, locus YOR083W, strain WHI5, hits give low values 0.946 | S. cerevisiae deletion strains, locus YOR106W, strain vam3, hits give low values 1.01 | S. cerevisiae deletion strains, locus YOR136W, strain idh2, hits give low values 0.994 | S. cerevisiae deletion strains, locus YOR144C, strain elg1, hits give low values 1 | S. cerevisiae deletion strains, locus YOR184W, strain ser1, hits give low values 1 | S. cerevisiae deletion strains, locus YOR231W, strain MKK1, hits give low values 1.03 | S. cerevisiae deletion strains, locus YOR265W, strain rbl2, hits give low values 1.01 | S. cerevisiae deletion strains, locus YOR270C, strain vph1, hits give low values 1.03 | S. cerevisiae deletion strains, locus YOR290C, strain snf2, hits give low values 1.01 | S. cerevisiae deletion strains, locus YOR316C, strain cot1, hits give low values 1.01 | S. cerevisiae deletion strains, locus YPL051W, strain arl3, hits give low values 1.01 | S. cerevisiae deletion strains, locus YPL055C, strain LGE1, hits give low values 1.04 | S. cerevisiae deletion strains, locus YPL078C, strain atp4, hits give low values 1.01 | S. cerevisiae deletion strains, locus YPL106C, strain sse1, hits give low values 0.973 | S. cerevisiae deletion strains, locus YPL240C, strain hsp82, hits give low values 1 | S. cerevisiae deletion strains, locus YPL241C, strain CIN2, hits give low values 0.962 | S. cerevisiae deletion strains, locus YPL256C, strain CLN2, hits give low values 1.03 | S. cerevisiae deletion strains, locus YPR119W, strain clb2, hits give low values 1 | S. cerevisiae deletion strains, locus YPR141C, strain kar3, hits give low values 1.01 | S. cerevisiae deletion strains, locus YPR163C, strain tif3, hits give low values 1 | S. cerevisiae deletion strains, locus YPR167C, strain met16, hits give low values 1 | S. cerevisiae deletion strains, strain wtn01, hits give low values 1.01 | S. cerevisiae strains, strain wild type, hits give low values 1.02
